Tg IFNy HTS: T. gondii growth inhibition with IFN-gamma, primary screen, cell-based | 69,000 tested, 3.8% active | activity change, negative = inhibition, % (test concentration not listed) | Toxoplasma gondii growth in IFN-gamma-treated host cells; active compounds read low; in the data active = activity change below about -70%, passing the limit was not always enough;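 also: host cells are HeLa cells infected with Toxoplasma gondii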
Of the large screens only hits and unclear results are named; the others gave an inactive call; ! = not confirmed by another sample. The entries come from a sample that favours hits as a whole.

CCN1c2cc(Cl)ccc2C(=O)NC12CCN(C(=O)Nc1ccc3c(c1)OCO3)CC2	none
Cc1cc(C)nc(NCCC(=O)NC(C)c2ccccn2)n1 (stereo not given)	none
COc1ccc2c(c1)NC1(CCN(C(=O)Nc3ccc(Br)c(C)c3)CC1)c1cccn1-2	none
Cc1nn(Cc2nnc(SCC(=O)O)n2-c2ccccc2F)c(C)c1C	none
O=C(CN1CCCC(O)(Cn2cnc3ccccc32)C1)Nc1ccc2c(c1)OCO2 (stereo not given)	none
Cc1cc(C)cc(NC(=O)CN2C(=O)CCc3cc(S(=O)(=O)N4CCC(C)CC4)ccc32)c1	none
O=C1c2ccc3c4c(ccc(c24)C(=O)N1c1ccccn1)C(=O)N(c1ccccn1)C3=O	Tg IFNy HTS -90
CC(C)NC(=O)N1CCc2onc(C(=O)Nc3cccnc3)c2C1	none
CCC(=O)Nc1cccc(-c2cn3ccc(C)cc3n2)c1	none
COCCN1CCC2(C1)c1ccccc1S(=O)(=O)N2CCOC (stereo not given)	none
Cn1c(Br)nc2ccccc21	none
CCc1cnc(-c2cc3ccccc3o2)nc1	none
OCCC1CN(Cc2cccc(O)c2)CCN1CC1CCCCC1 (stereo not given)	none
NC(=O)C1Cc2ccccc2CN1C(=O)c1cc(-c2ccccn2)nc2ccccc12 (stereo not given)	none
O=C(NCCCN1CCOCC1)c1csc(-c2ccc(N3CCCC3)nc2)n1	none
CCN1c2cc(C)ccc2-n2cccc2C12CCN(C(=O)Nc1cccc(C(F)(F)F)c1)CC2	Tg IFNy HTS -111
CS(=O)(=O)N1CCC2(CC1)COC(COc1ccccn1)C2 (stereo not given)	none
CC(=O)Nc1ccc(S(=O)(=O)N2CCN(CC(O)c3cc(C)sc3C)CC2)cc1 (stereo not given)	none
CCc1ccc(NC(=O)CN2C(=O)CCc3cc(S(=O)(=O)N4CCC(C)CC4)ccc32)cc1	Tg IFNy HTS -77
Cc1cnn(Cc2nc(-c3ccc(NC(=O)c4cc(C)on4)cc3)oc2C)c1	Tg IFNy HTS -95
Cc1[nH]c(=O)[nH]c(=O)c1CSCC(=O)OCC(=O)Nc1ccc(Br)cn1	none
CC(c1nccs1)N(C)C(=O)c1cccc(NCc2cccs2)c1 (stereo not given)	none
COCC12CCCOC1CCN(C(=O)Cc1ccsc1)C2 (stereo not given)	none
O=S(=O)(Cc1noc(-c2cc(Cl)cc(Cl)c2)n1)c1ccc(Cl)cc1	Tg IFNy HTS -87
CCCCCCCCCc1nc2c(=O)[nH]c3ccccc3c2o1	none
CC(C)NC(=O)C1CC2CN(CCc3ccccc3)CC1O2 (stereo not given)	none
COc1ccc(NC(=O)COc2nc(C)nc3ccccc23)cc1	none
CCN(CC)CCOC(=O)C1(C2CCCCC2)CCCCC1	none
O=C(CSc1n[nH]c(=O)n1-c1ccccc1C(F)(F)F)c1ccc(F)cc1	none
O=C(CN1C(=O)CCc2cc(S(=O)(=O)N3CCCCC3)ccc21)Nc1cccc(Cl)c1	Tg IFNy HTS -88
CC(C)COC1C2CCC1N(Cc1ccc(F)cc1)C2 (stereo not given)	none
COc1ccc(C(=O)N(c2ccc(C(C)C)cc2)C2(C(=O)NCc3ccccc3)CCN(C(C)=O)CC2)cc1	Tg IFNy HTS -96
Cc1cc(C)n(CCCN(C)Cc2cn(C(C)C)c3cc(F)ccc23)n1	none
CCc1nc(CN(C)C(=O)c2cc(-c3ccccc3)no2)no1	none
COc1cccc(C(NC(=O)c2cc(-c3ccc(F)cc3)on2)c2nccn2C)c1 (stereo not given)	none
CCc1csc(-c2ccc(N3CCN(C(=O)C4CCN(C(C)=O)CC4)CC3)nc2)n1	none
CCCCCOc1ccc(C(=O)c2ccccc2)cc1	none
Cc1cccc(-c2nnc(-c3nc(NCCN4CCCC4)c4ccccc4n3)o2)c1	Tg IFNy HTS -90
COc1ccc(-c2nnc(-c3nc(NCc4cccc(C)c4)c4ccccc4n3)o2)cc1	none
CCOc1ccc(Nc2nc(-c3nnc(-c4ccc(F)cc4)o3)nc3ccccc23)cc1	none
COC(=O)c1c(NCCN2CCC(C)CC2)c2cccc(Cl)c2[nH]c1=O	none
Cc1noc(CN2CCOc3c(O)cc(-c4ccc(C)s4)cc3C2)n1	none
c1cnc(NC2COC3(CCCN(c4ncccn4)C3)C2)nc1 (stereo not given)	none
O=C(c1cccnc1Oc1ccccc1)N1CCN(C2c3ccccc3-c3ccccc32)CC1	none
COc1ccc(-c2ccccc2[C@H]2[C@@H](CO)N(C(=O)NC3CCCCC3)[C@H]2C#N)cc1	Tg IFNy HTS -72.4
Cc1cc(CC(=O)NC(CC(C)C)c2nnc3n2CCNCC3)on1 (stereo not given)	none
Cc1ccc(C(=O)Nc2ccc(-c3nc(Cn4cccn4)c(C)o3)cc2)cc1F	none
C[C@H](CO)N1C[C@H](C)[C@@H](CN(C)C(=O)[C@H](Cc2ccccc2)N(C)C)OCc2ccccc2-c2c(n(C)c3ccccc23)C1=O	none
O=C(COc1ccc(Cl)cc1)Nc1ccc(Cl)cn1	none
CN(C)c1ncc2c(n1)[C@H]1CN(C(=O)c3ccccc3)C[C@@H]1S(=O)(=O)C2	none
O=C(CN1C(=O)CCc2cc(S(=O)(=O)N3CCCC3)ccc21)Nc1cccc(F)c1	none
CC(C)c1ccc(NC(=O)CN2C(=O)CCc3cc(S(=O)(=O)N4CCCCC4)ccc32)cc1	Tg IFNy HTS -113
O=C1CN(CC2(O)CCCN(CCc3ccccc3)C2=O)CCCN1 (stereo not given)	none
COc1cccc(CNC(=O)c2nc3c(o2)CN(Cc2ccccc2)C3)c1	none
C#Cc1cccc(Nc2ncnc3cc(OC)c(OCCCCCCC(=O)NO)cc23)c1	Tg IFNy HTS -80
Cc1noc2ncnc(SCC(=O)c3ccc(Cl)cc3)c12	none
Cc1oc(-c2cccc(Cl)c2)nc1CN1CCN(C(=O)NC2CCCCC2)CC1	none
Cn1c(SCc2ccccc2)nnc1-c1ccc(C(C)(C)C)cc1	none
COCc1nc2c(o1)CN(Cc1cccnc1OC)C2	none
CCOc1ncnc2c1CCN(S(=O)(=O)c1cn(C)cn1)CC2	none
Cc1ccc(CN2CC[C@@H](O)[C@@H]2Cc2cnn(C)c2)s1	none
C[C@@H]1CN([C@H](C)CO)C(=O)c2ccccc2-c2ccccc2CO[C@@H]1CN(C)C(=O)Nc1ccc(-c2ccccc2)cc1	Tg IFNy HTS -74
Cc1ccc(-c2cc(NC3CCCC3)nc3[nH]ccc23)c(N)n1	none
